FEN1 inh: inhibitors of human flap endonuclease 1; P39748; Recombinant FEN1 flap cleavage, fluorescence, 15 min; Potency, µM (top dose mostly 114 µM), without a hit: top-dose activity change, negative = inhibition, usual class: inhibitors; hit rate 0.35% among 390,000; AID 588795; further: nearly all actives have a fitted effect of over 65% in size
Target sequence (P39748 whole entry, looked up): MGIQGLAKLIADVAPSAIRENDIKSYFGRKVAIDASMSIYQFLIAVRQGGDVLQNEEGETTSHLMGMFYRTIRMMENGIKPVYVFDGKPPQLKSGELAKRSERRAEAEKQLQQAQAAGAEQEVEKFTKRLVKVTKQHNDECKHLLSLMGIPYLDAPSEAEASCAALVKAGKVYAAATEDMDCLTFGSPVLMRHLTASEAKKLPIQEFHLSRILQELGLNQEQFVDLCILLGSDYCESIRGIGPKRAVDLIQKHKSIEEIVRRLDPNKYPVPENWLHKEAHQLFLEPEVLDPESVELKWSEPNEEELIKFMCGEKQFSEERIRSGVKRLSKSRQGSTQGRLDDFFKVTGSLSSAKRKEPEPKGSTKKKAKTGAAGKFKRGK
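Reaction started by adding substrate (50 nM final) to 10 nM enzyme after 15 min room-temperature compound preincubation. Reads at 0 and 15 min, with data normalized and fitted to a four-parameter Hill equation.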
RECQ1 inh-1: RECQ1 (human) helicase inhibition; hit rate 0.54% among 240,000; P46063; RECQ1 DNA unwinding, red fluorescence kinetic read; Potency, µM (highest dose often 57.3 µM), without a hit: at the highest dose activity, negative = inhibition, actives largely listed as inhibitors;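 further: plate controls were vehicle for no effect and no enzyme for full effect; nearly all actives have a fitted effect of over 30% in size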
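RECQ1T1 50 nM; forked duplex (20 bp + 30-nt ss tails) 200 nM, ATP 2 mM final; pH 8.0, 2 mM MgCl2, 2.5 ug/ml poly(dI-dC); 15 min compound preincubation; discontinuous kinetic read over 2 h at RT.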
WRN helicase inh: inhibitors of human WRN helicase; Q14191; Potency, µM (series often up to 114 µM), for inactives: at the highest dose activity change, negative = inhibition, most hits filed as inhibitors; hit rate 0.46% among 360,000; AID 651768; WRN helicase unwinding, fluorescent forked duplex, kinetic; further: nearly all actives have a fitted effect of over 55% in size
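WRN at 20 nM final preincubated with compound 15 min at room temperature; reaction started with 100 nM fluorophore/quencher forked duplex oligonucleotide and 2 mM ATP final. Unwinding followed kinetically by red fluorescence (ex 525, em 598 nm).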
L3MBTL1 block: inhibitors of human L3MBTL1; Potency, µM (doses to about 57.1 µM), for the others: at the highest dose activity, negative = inhibition, actives largely listed as inhibitors; Q9Y468; AlphaScreen L3MBTL1–H3K9me1 peptide binding; hit rate 0.66% among 230,000; further: nearly all actives have a fitted effect of over 60% in size
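AlphaScreen assay: L3MBTL1 (50 nM final) was preincubated 30 min at room temperature with biotinylated H3(1-15)K9me1 peptide (75 nM final), then 30 min with library compounds; streptavidin donor and nickel chelate acceptor beads (10 ug/mL final) added, 30 min dark.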
APE1 inh: APE1 (human) endonuclease inhibition. P27695. recombinant APE1, TAMRA/BHQ-2 abasic DNA cleavage fluorescence. Potency, µM (doses to about 65.8 µM), inactives show at the top dose activity change, negative = inhibition, actives largely listed as inhibitors. hit rate 0.35% among 350,000;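 further: plate controls were vehicle for no effect and reference inhibitor for full effect; nearly all actives have a fitted effect of over 55% in size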
Target sequence (P27695 whole entry, looked up): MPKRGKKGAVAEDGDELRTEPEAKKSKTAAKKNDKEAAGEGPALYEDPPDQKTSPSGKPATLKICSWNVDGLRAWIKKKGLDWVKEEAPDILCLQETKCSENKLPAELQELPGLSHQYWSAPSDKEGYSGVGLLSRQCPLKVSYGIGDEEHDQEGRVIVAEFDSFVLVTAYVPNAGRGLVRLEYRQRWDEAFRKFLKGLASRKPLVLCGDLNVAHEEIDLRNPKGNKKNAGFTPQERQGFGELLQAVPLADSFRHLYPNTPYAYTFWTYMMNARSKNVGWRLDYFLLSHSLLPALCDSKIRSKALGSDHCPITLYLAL
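Incision of a quenched TAMRA/BHQ-2 THF abasic-site duplex (50 nM) by 0.75 nM APE1, after 15 min compound preincubation, measured as fluorescence increase over three 60 s reads. Values normalized to buffer, DMSO and NSC13755 control wells.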
BLM helicase inh: Bloom syndrome helicase (human) inhibition; hit rate 0.2% among 350,000; recombinant BLM DNA unwinding, fluorescence dequenching; AID 2528; Potency, µM (titrated, usually from 56.1 µM), for inactives: at the top dose activity change, negative = inhibition, usual class: inhibitors;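 further: plate controls were vehicle for no effect and no enzyme for full effect; nearly all actives have a fitted effect of over 35% in size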
RECQ1 conf: confirmation of human RECQ1 helicase inhibitors; RECQ1 helicase DNA unwinding, fluorescence; hit rate 28% among 610; shares compounds with RECQ1 inh-1; Potency, µM (titrated, usually from 229 µM), inactives show at the top dose activity change, negative = inhibition, usual class: inhibitors; further: nearly all actives have a fitted effect of over 45% in size
RECQ1 ADP FP: displaces ADP in a fluorescence polarization counter-screen for RECQ1 hits; shares compounds with RECQ1 inh-1; ADP fluorescence polarization displacement counterscreen; Potency, µM (highest dose often 228 µM), for inactives: top-dose activity change, negative = inhibition, most hits filed as inhibitors; hit rate 27% among 530; further: nearly all actives have a fitted effect of over 45% in size
RECQ1 inh-2: RECQ1 helicase inhibition confirmed, round 2 | shares compounds with RECQ1 inh-1 | recombinant RECQ1 DNA unwinding, red fluorescence | Potency, µM (highest dose often 119 µM), without a hit: at the top dose activity, negative = inhibition, most hits filed as inhibitors | hit rate 15% among 1,100; further: nearly all actives have a fitted effect of over 50% in size
Numbers without * were called inactive; [ ] = dose if it differs, or a comment. This is a sample that favours compounds with a hit; in the whole collection about 1% have one here. The call rests on the fitted dose curve; in most records, active means well fitted curve in the direction sought with a large enough effect; inconclusive means small, poorly fitted or top-dose-only effect, or another doubt; inactive means no such curve, though single readings can be large; an effect the other way counts as inactive or inconclusive. Unless noted, on the % scale 0 is the no-effect control and ±100 the full control effect; potency means the concentration at half of the fitted maximal effect.

What do the screens show for `COC(=O)C1=C[C@@H](C(=O)OC)C2C3=C(C(=O)[C@@]2(C)NC(=O)c2ccccc2)[C@H](c2ccccc2)n2c(=O)n(-c4ccccc4)c(=O)n2[C@@H]3C1` (stereo not given in full)?
FEN1 inh: -8%; RECQ1 inh-1: inactive; APE1 inh: -7%; BLM helicase inh: -2%

How did COC(=O)Nc1ccc(S(=O)(=O)N2CCCC(C(=O)N3CC(C)OC(C)C3)C2)cc1 (stereo not given) do in these assays?
FEN1 inh: -7%; RECQ1 inh-1: -13%; WRN helicase inh: 0%; L3MBTL1 block: -3%; APE1 inh: -3%; BLM helicase inh: -6%; RECQ1 conf: -2%; RECQ1 ADP FP: 12%

What do the screens show for `Cc1ccn2c(=O)nc(SCC(=O)Nc3cccc4ccccc34)nc2c1`?
FEN1 inh: 6%; WRN helicase inh: -3%[11.6 µM]; L3MBTL1 block: inconclusive; APE1 inh: 18%

How did Cc1ccc(-n2nc(-c3ccco3)cc2C(=O)O)cc1 do in these assays?
FEN1 inh: -9%; RECQ1 inh-1: 20µM*; WRN helicase inh: 45µM*; APE1 inh: inconclusive; BLM helicase inh: 0%; RECQ1 inh-2: inconclusive

How did COc1ccc(NC(=O)/C(Cl)=C(/Cl)S(=O)Cc2ccc(Cl)cc2)cn1 (stereo not given) do in these assays?
FEN1 inh: -4%; RECQ1 inh-1: 35µM*; WRN helicase inh: 22µM*; L3MBTL1 block: -14%; APE1 inh: 9%; BLM helicase inh: -17%; RECQ1 inh-2: -33%

How did CC(=O)NC1=NC(=O)/C(=C/c2cc(C)n(-c3ccc(NC(C)=O)cc3)c2C)S1 do in these assays?
FEN1 inh: 2%; RECQ1 inh-1: 40µM*; WRN helicase inh: -22%; APE1 inh: -2%; BLM helicase inh: -14%; RECQ1 inh-2: -8%

How did CS(=O)(=O)N1CCC2(CCCN(c3cccc(-c4ccccc4)c3)C2)CC1 do in these assays?
RECQ1 inh-1: 28µM*; APE1 inh: 8%; BLM helicase inh: -4%; RECQ1 inh-2: inconclusive

What do the screens show for `NNC(=S)Nc1ccc(S(=O)(=O)N2CCOCC2)cc1`?
FEN1 inh: -16%; RECQ1 inh-1: -8%; WRN helicase inh: -10%; L3MBTL1 block: -3%; APE1 inh: 8%; BLM helicase inh: -5%

How did COCCCNC(=O)CSc1ccsc1[N+](=O)[O-] do in these assays?
FEN1 inh: 12%; RECQ1 inh-1: 0%; WRN helicase inh: -5%[11.6 µM]; L3MBTL1 block: -7%; APE1 inh: -5%; BLM helicase inh: -4%

How did COc1cc2nc(Cl)nc(NC(C)C)c2cc1OC do in these assays?
FEN1 inh: -5%

Results for Cc1ccc(CSc2nnc(-c3ccc(NS(=O)(=O)c4ccccc4)cc3)o2)cc1 ?
FEN1 inh: -6%; RECQ1 inh-1: inconclusive; WRN helicase inh: -19%; L3MBTL1 block: 1%; APE1 inh: -10%; BLM helicase inh: -4%; RECQ1 inh-2: -22%

How did COc1ccccc1C(C)NCC(=O)c1c(C)[nH]c2ccccc12 (stereo not given) do in these assays?
FEN1 inh: 1%

Results for CC(C(=O)Nc1cc(C(F)(F)F)ccc1Cl)n1nnc2sc3c(c2c1=O)CCCC3 (stereo not given) ?
FEN1 inh: -17%; BLM helicase inh: -2%

What do the screens show for `Cc1cccc(CNC(=O)c2sc(=O)n(Cc3ccc(S(C)(=O)=O)cc3)c2C)c1`?
WRN helicase inh: 2%[57.1 µM]

What do the screens show for `COc1cc(N(C)C)ccc1/C=C/c1ccnc2ccccc12`?
FEN1 inh: -6%

How did O=C(N=C1SCC(=O)N1c1ccccc1Cl)c1ccco1 do in these assays?
FEN1 inh: -1%; RECQ1 inh-1: 18µM*; WRN helicase inh: -8%; L3MBTL1 block: -18%; APE1 inh: -5%; BLM helicase inh: -3%; RECQ1 conf: 14%[114 µM]; RECQ1 ADP FP: 132%[91.9 µM]; RECQ1 inh-2: inconclusive

How did Cc1ccc(/C(C#N)=C\c2ccc(N3CCOCC3)o2)cc1 do in these assays?
FEN1 inh: -3%; RECQ1 inh-1: 32µM*; WRN helicase inh: -15%; L3MBTL1 block: -9%; APE1 inh: -2%; BLM helicase inh: -7%; RECQ1 inh-2: inconclusive

How did O=C(O)C(S)C(S)C(=O)O (stereo not given) do in these assays?
FEN1 inh: -26%; WRN helicase inh: -29%

What do the screens show for `CC(C)Cn1nc(NC(=O)c2cccc(Cl)c2)c2cc3ccccc3nc21`?
FEN1 inh: -3%; BLM helicase inh: -5%

Results for COC(=O)c1ccccc1NS(=O)(=O)c1cc2c(cc1C)N(C)CCO2 ?
FEN1 inh: 6%; BLM helicase inh: 2%

How did Cc1cc2ccccc2n1CCNC(=O)c1ccc(S(=O)(=O)N2CCCCC2)cc1 do in these assays?
FEN1 inh: -9%; RECQ1 inh-1: 28µM*; WRN helicase inh: -14%; L3MBTL1 block: -8%; APE1 inh: inconclusive; BLM helicase inh: -29%; RECQ1 inh-2: 79µM*

What do the screens show for `Cc1ccc(NC(=O)CSCC#N)cc1Cl`?
FEN1 inh: 0%; RECQ1 inh-1: 28µM*; WRN helicase inh: -21%; L3MBTL1 block: 11%; APE1 inh: 18%; BLM helicase inh: 4%; RECQ1 inh-2: 0%

From PubChem BioAssay
